This passage reports inhibition results from PubChem BioAssay AID1663 (Broad Institute, 2009).

Structures are written as SMILES. Out of some 300,000 compounds screened, about 660 (0.22%) were called active. What follows is part of a selection rich in actives, with near analogues and random picks from the rest. A number with no mark means an inactive call.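 Rule for the calls: active = mean replicate score, as percent of positive control, at or above 50; inconclusive = mean below 50 but at least one replicate at or above 50; inactive = mean and every replicate below 50.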

The test in a line: inhibitors of platelet dense granule secretion, primary screen, cell-based, MLPCN, human platelets (AID 1663). The following applies: human platelet-rich plasma, SFLLRN dense granule ATP release, luminescence; active compounds read high;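 compounds screened at 7.5 µM in platelet-rich plasma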.
As usually defined, the inhibition is the drop in the measured response relative to a control, in per cent. With `Cc1ccc(NC(=O)CSCC(=O)Nc2sccc2C#N)cc1`, the inhibition is -1.59%. As for `C/C(=N\NC(=O)c1cc2c(s1)CCC(C)C2)c1cccnc1` (stereo not drawn), the figure is 9.94%; as for `O=C1c2ccccc2C2=Nc3ccccc3SC(c3ccccc3F)C12` (stereo not drawn), 2.23%. Take `CCOC(=O)c1ccc(NC(=O)Cn2cnc3cc(C)c(C)cc32)cc1`: the inhibition was 9.16%. For the molecule `O=C(Nc1ccc(S(=O)(=O)NCC2CCCO2)cc1)c1ccc(F)cc1` (stereo not drawn), the inhibition is -4.99%. As for `CCOc1ccc(C(=O)Nc2cccc(SC)c2)cc1`, the figure is 25.4%; as for `CC(C)=CCN1CCN(Cc2cc3ccccc3[nH]2)CC1CCO` (stereo not drawn), 9.2%. Turning to `O=C(CN(C(=O)c1nsc(Cl)c1Cl)c1cccc(F)c1)NC1CCCC1`, the inhibition is -4.29%. The same measure for `CC(C)(C)NC(=O)NC(=O)COC(=O)C1c2ccccc2Oc2ccccc21`: -3.75%. With `CCn1c(SCC(=O)NC2CCCC2)nnc1-c1ccoc1C`, the inhibition was -1.97%. Regarding `COCCN(CCOC)c1nc(N)c2c(N)nc3c(c2c1C#N)CC(=O)N3Cc1ccc(Cl)cc1`, the inhibition was -8.74%. With `COc1ccc(C2CC(=O)Nc3sc(=N)c4c(N)c(C#N)c(N)nc4c32)cc1OC` (stereo not drawn), the inhibition was 92.7% (active).

Take `CCOCCCN(C(=O)Cn1nnc(-c2ccc(OC)c(OC)c2)n1)C(CC)C(=O)NC1CCCC1` (stereo not drawn): the inhibition was 7.27%.

As for `Cc1ccc(S(=O)(=O)N2CCOCC2)cc1C(=O)OC1CCCCC1=O` (stereo not drawn), the inhibition was -6.92%. The same measure for `COc1ccccc1-n1c(-c2cc(-c3ccco3)[nH]n2)n[nH]c1=S`: 3.67%; for `CCOc1ccc(S(=O)(=O)N2CCC(C(=O)NCc3ccccn3)CC2)cc1Cl`: -1.17%. As for `Cn1cc([N+](=O)[O-])c(C(=O)Nc2ccc3c(c2)OCCO3)n1`, the figure is 31.8%; as for `COc1ccc(C(=O)Nc2ccccc2C(=O)N/N=C/c2ccc(O)c(OC)c2)cc1`, 97.1% (active); as for `C=CCn1c(-c2ccc(Cl)cc2)ccc(C#N)c1=O`, 1.51%. On to `O=C(Nc1ccc(-n2cccn2)cc1)C1CCN(Cc2ccsc2)CC1`, for which the inhibition was 0.088%. For `COc1ccc(C(=O)Nc2ccccc2C(=O)N/N=C/c2ccccc2OC)cc1`, the inhibition is 73.7% (active). For `O=C(CSc1nnc(SCc2ccc(F)cc2)s1)Nc1ccc(C(=O)O)cc1`, the inhibition was 65.9% (active). The same measure for `Cc1ccc(NC(=O)OCc2cncs2)cc1`: -1.58%; for `C/C(=N\N=C(N)N)c1ccc(Cl)cc1`: -7.88%. In the case of `Cn1c(=O)n(CCc2ccccc2)c(=O)c2c1nc1n2CCCN1c1ccccc1`, the inhibition is -2.86%. Turning to `COc1ccc(CNC(=O)c2cc(C(=O)C3CC3)c[nH]2)cc1`, the inhibition was -3.25%. As for `Cn1c(-c2ccco2)nc2cc3ccccc3cc21`, the figure is 66.2% (active); as for `Cc1ccc(-n2ncc3c2CCCC3NC(=O)c2cnccn2)cc1C` (stereo not drawn), -0.139%. As for `Cc1cc(C)cc(OCC(=O)O/N=C(\N)Cc2ccc([N+](=O)[O-])cc2)c1`, the figure is 1.64%; as for `OC(c1nc2ccccc2[nH]1)C(O)C(O)C(O)c1nc2ccccc2[nH]1` (stereo not drawn), -3.4%. Consider `CN1CCN(c2ccc(NC(=O)c3ccccc3)cc2)CC1`, for which the inhibition is 28.5%. The same measure for `COCCNC(=O)NC(=O)COC(=O)C1(c2ccc(Cl)cc2)CC1`: 11.8%; for `O=C(N/N=C/c1ccccn1)c1cccc(NC(=O)c2ccc(Cl)cc2)c1`: 1.55%. `Nc1nonc1-n1nnc(C(=O)N/N=C/c2ccc(Cl)cc2)c1-c1ccc2c(c1)OCO2`: the inhibition was 2.68%.

As to `CCc1cc(CNC(=O)CC2C(=O)NCCN2CC2CCCCC2)on1` (stereo not drawn), the inhibition was 4.79%. As for `COC(=O)c1c(NC(=O)c2ccccc2F)sc2c1C(C(=O)OC)CC2` (stereo not drawn), the figure is 2.31%; as for `O=C(Nc1ccn(Cc2ccccc2)n1)c1cccc(F)c1`, 7.39%; as for `COc1ccc(/C(C)=N/NC(=O)c2ccc3nc[nH]c3c2)cc1`, 8.86%. Regarding `COc1cccc(C(=O)Nc2ccc(N3CCCC3)cc2)c1`, the inhibition is 87.6% (active). In the case of `Cc1onc(C(=O)Nc2ccc3c(c2)OCO3)c1[N+](=O)[O-]`, the inhibition was 75.7% (active). As for `C/C=C/C(=O)OCC(=O)Nc1ccc(F)cc1Cl`, the figure is 1.87%. In the case of `CCCCNC(=O)C1(c2ccc(OC)cc2)CCOCC1`, the inhibition was 4.45%.

On to `CCCC(=O)Nc1cccc(NC(=S)NC(=O)C(C)Oc2ccc(Cl)cc2Cl)c1` (stereo not drawn), for which the inhibition was 4.37%. As for `COc1cccc(CNC(=O)CCCC(=O)Nc2cccc([N+](=O)[O-])c2)c1`, the figure is 6.93%; as for `COc1cc2ccccc2cc1C(=O)Nc1nc(C)c(C(C)=O)s1`, -6.84%; as for `COc1ccc(-c2cn3ccsc3n2)cc1`, 16.7%. As for `OCCC1CN(Cc2cccc(OC3CCCC3)c2)CCN1Cc1ccsc1` (stereo not drawn), the figure is -11.2%. As for `Cc1cccnc1CCNC(=O)C1CCC(=O)N(Cc2cccc(F)c2)C1` (stereo not drawn), the figure is -10.1%; as for `Cc1ccc(-c2nc3ccccc3[nH]2)cc1N`, 17.1%. Consider `COc1ccc(NC(=O)c2cc(-c3ccc(C)cc3)on2)cc1`, for which the inhibition is 7.98%. The same measure for `O=C(c1ccco1)N1CCN(CCOc2ccccc2)CC1`: -1.03%. With `COC(=O)[C@@]12CCCN1[C@H](c1ccc(-c3ccc(F)cc3)c(OC)c1)[C@H]1C(=O)N(C)C(=O)[C@H]12`, the inhibition was 0.984%.

`Cc1nn(CC(=O)NCC2CCCO2)c(=O)c2cc3ccccc3n12` (stereo not drawn): the inhibition is -4.75%. The same measure for `CCOc1ccc(C2C3=C(CCCC3=O)N(CC(=O)O)C3=C2C(=O)CCC3)cc1`: -23.7%. For `C=CCn1c(C)cc(C(=O)CN2C(=O)c3ccccc3C2=O)c1C`, the inhibition is 6.9%. The same measure for `CCOc1ccc(/C(O)=C2\C(=O)C(=O)N(c3ccc(OC)cc3)C2c2ccccc2[N+](=O)[O-])cc1` (stereo not drawn): 14.9%; for `O=C(C[n+]1ccccc1)N/N=C/c1ccc(O)cc1`: 2.83%; for `CC(=O)Nc1ccc(CN2CCC(Oc3ccc(C(=O)N4CCCC4)cc3)CC2)cc1`: -7.89%. As for `COC(=O)/C=C\C(=O)Nc1cccc([N+](=O)[O-])c1`, the figure is 73% (active). As for `Cc1cnc(NC(=O)c2ccc(Cl)nc2)s1`, the figure is -2.29%. `C=CCN(C(=O)Nc1ccc2c(c1)nc(C)n2C)c1ccccc1`: the inhibition is 3.61%. As to `O=C(Nc1ccncc1)Nc1ccc(F)cc1`, the inhibition was 4.47%.

In the case of `CC[n+]1cc(C)ccc1/C=C/c1ccc(N(C)C)cc1`, the inhibition was 9.22%.
